TDP1 cell CPT – growth inhibition of DT40 Tdp1-/-;hTDP1 cells with camptothecin (screen for TDP1 inhibitors). chicken DT40 Tdp1-/-;hTDP1 cells + 20 nM CPT, ATP luminescence, 48 h. Potency, µM (doses to about 46.2 µM), inactives show at the top dose activity change, negative = growth inhibition, actives largely listed as inhibitors. 12% of 420,000 active; further: potency means the concentration at half of the fitted maximal effect; nearly all actives have a fitted effect of over 55% in size
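Cell growth measured by CellTiter-Glo luminescence after a minimum 48 h, 37 C compound exposure with 20 nM CPT in Tdp1-knockout DT40 cells stably expressing hTDP1, seeded 400/well; qHTS titration format.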
HT1080NT lethal – kills 2HG-producing HT-1080-NT fibrosarcoma cells. Potency, µM (highest dose often 46.1 µM), for the others: at the top dose activity, negative = less viability, usual class: cytotoxic. AID 686970. HT-1080-NT fibrosarcoma viability, CellTiter-Glo ATP luminescence, 48 h. 1.6% of 360,000 active;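 further: NT is the 2HG producing partner of a matched IDH1 knockdown line; potency means the concentration at half of the fitted maximal effect; 0% = DMSO-treated cells and -100% = media-only wells without cells; nearly all actives have a fitted effect of over 55% in size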
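A 48-hour cytotoxicity screen used HT-1080-NT cells plated 2 hours before compound delivery. ATP-based CellTiter-Glo luminescence measured viability, normalized to DMSO and no-cell controls.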
IL1B secr inh – blocks inflammasome-driven IL-1 beta release; THP-1 LPS/ATP IL-1B secretion, AlphaLISA, 16 h; stronger effect = lower value; activity change, % at 57.5 µM; 4.7% of 360,000 active; in the data active means activity change below about -50%; inconclusive means mostly about -30% to -49%
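THP-1 cells pretreated 1 hr with compounds (up to 57.5 uM final), then stimulated with LPS (250 ng/mL final) plus ATP (1.25 mM final); secreted IL-1B measured by AlphaLISA after 16 hr, decreased signal indicating inhibition.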
DT40 TDP1 no CPT – qHTS for Inhibitors of human tyrosyl-DNA phosphodiesterase 1 (TDP1): qHTS in cells in absence of CPT. 15% of 420,000 active. Potency, µM (series often up to 46.2 µM), for inactives: top-dose activity change, negative = growth inhibition, usual class: inhibitors. DT40 Tdp1-/- hTDP1 cells, no CPT, ATP luminescence, 48 h; further: potency means the concentration at half of the fitted maximal effect; nearly all actives have a fitted effect of over 55% in size
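Luminescent ATP content (CellTiter-Glo) served as the growth readout. Knockout chicken DT40 cells expressing human TDP1 were exposed to compounds without camptothecin for a minimum 48 hr at 37 °C.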
HT1080 IDH1KD tx – HT-1080 IDH1 knockdown cell toxicity (counter line); HT-1080 IDH1 knockdown viability, ATP luminescence, 48 h; Potency, µM (doses to about 46.1 µM), inactives show top-dose activity, negative = toxicity, hits mostly cytotoxic; 2% of 360,000 active; AID 686971;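 further: potency means the concentration at half of the fitted maximal effect; 0% = DMSO wells and -100% = cell-free medium wells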
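Knockdown cells (IDH1KD HT-1080) received compounds 2 h after plating at 750 cells/well and were kept 48 h at 37 °C in 5% FBS RPMI. A CellTiter-Glo luminescence read gave % activity for curve fitting.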
Starred values were filed as active, the others as inactive; ? = inconclusive; / = no result given; [ ] = dose if it differs, or a comment. An excerpt weighted towards active compounds, which were near 19% of everything screened. Unless noted, the call rests on the fitted dose curve; in most records, active means well fitted curve in the direction sought with a large enough effect; inconclusive means small, poorly fitted or top-dose-only effect, or another doubt; inactive means no such curve, though single readings can be large; an effect the other way counts as inactive or inconclusive. Unless noted, on the % scale 0 is the no-effect control and ±100 the full control effect.

SMILES	TDP1 cell CPT	HT1080NT lethal	IL1B secr inh	DT40 TDP1 no CPT	HT1080 IDH1KD tx
CC(=O)c1ccc(N2CCN(C(=O)c3ccco3)CC2)c(F)c1	?	10%	-7	?	23%
CC1(C)O[C@@H]2[C@@H](CO[C@@]3(COS(N)(=O)=O)OC(C)(C)O[C@@H]23)O1	-29%	/	/	-27%	/
CC[C@H](C)C1OC(=O)[C@@H](C)[C@@H](CC)NC(=O)[C@H](C)N(C)C(=O)C(C)(C)C(=O)C(C)NC(=O)[C@H](Cc2ccc(OC)cc2)N(C)C(=O)[C@H](C(C)C)N(C)C(=O)CNC(=O)[C@H](CC(C)C)N(C)C(=O)CNC1=O (stereo partly specified)	0.15µM*	0.26µM*	-10	0.18µM*	0.18µM*
COc1ccc(OC)c(CCNC(=O)c2cnn(-c3ccc(C)cc3C)c2C2CCN(C(=O)OC(C)(C)C)CC2)c1	4.6µM*	/	/	15µM*	/
COc1ccc(CNCc2ccc3c(c2)OCO3)c(OC)c1OC	?	-11%	4	?	-1%
CC1(C(=O)Nc2ccc3nc[nH]c3c2)CCN1C(=O)c1ccccc1CCc1ccccc1 (stereo unspecified)	?	-3%	-16	?	-24%
Cc1ccc(S(=O)(=O)N2CCOCC2)cc1C(=O)N1CCN(S(=O)(=O)c2cccs2)CC1	-14%	10%	0	-25%	11%
CCCN(CCC)Cc1c(C(=O)N/N=C/c2c[nH]c3ccccc23)nnn1-c1nonc1N	-20%	?	?	-6%	29µM*
COc1ccc2c(c1)c(C(C)=O)c(C)n2C	7%	21%	-8	?	9%
O=c1c2ccccc2ncn1Cc1cccc2ccccc12	?	-2%	-54*	-13%	1%
Cc1ccc(C)c(CSc2cn(CCNC(=O)c3cccs3)c3ccccc23)c1	?	/	/	23µM*	/
COc1cccc(C(O)c2nc3ccccc3n2C(C)C)c1 (stereo unspecified)	-10%	4%	?	-19%	3%
COc1ccc(NC(=O)Cc2c(SC)c3ccccc3n2Cc2ccccc2)cc1	?	?	1	?	?
O=C(Nc1cc(S(=O)(=O)N2CCCCC2)ccc1N1CCOCC1)c1ccc(F)cc1	?	-11%	-3	-26%	-8%
Cc1ccc(C)c(Nc2nnc(-c3ccc(C)c(S(=O)(=O)NCC4CCCO4)c3)c3ccccc23)c1 (stereo unspecified)	18µM*	/	/	5.2µM*	/
c1ccc(C2[C@H]3CN(CC4CCCCC4)[C@H](c4ccccc4)C34CC2(c2cccnc2)C4)cc1 (stereo partly specified)	23µM*	7%	-1	18µM*	-4%
CCc1csc(CNC(=O)C2CCC(=O)N(Cc3cccc(F)c3)C2)n1 (stereo unspecified)	1%	12%	13	-10%	20%
Cc1cccn2c(=O)nc(SCC(=O)NC3CCCC3)nc12	-13%	2%	1	-12%	1%
CCN(CC(=O)Nc1ccc(NC(C)=O)cc1)C(=O)C1(c2ccccc2)CC1	15%	5%	-6	3%	13%
CCCN1CCN(CCCNC(=O)c2ccc3c(Cl)c4c(nc3c2)CCCC4)CC1	21µM*	?	-56*	8.2µM*	?
CCc1ccc(CNC(=O)c2cnc(N3CCCCC3)c3ccccc23)cc1	23µM*	/	/	26µM*	/
Nc1ccc(S(=O)(=O)c2cc(O)c3ccccc3c2O)cc1	1.5µM*	-3%	-112*	2.3µM*	-8%
COc1ccc(NC(=O)c2cccc(Cn3cc(Br)cn3)c2)cn1	?	2%	34	?	7%
CCc1ccc(OCC(=O)N(Cc2ccc(C(C)C)cc2)C2CCS(=O)(=O)C2)cc1 (stereo unspecified)	16µM*	/	/	?	/
CN(C)c1ccc(-c2cncnc2NCc2cccnc2)cc1	?	/	/	-29%	/
SMILES	TDP1 cell CPT	HT1080NT lethal	IL1B secr inh	DT40 TDP1 no CPT	HT1080 IDH1KD tx
COc1ccc(/C(C)=N\NC(=O)C(c2ccncc2)N2CCOCC2)cc1 (stereo unspecified)	-4%	1%	-11	3%	-2%
Cc1sc2ncn(CC(=O)NCc3ccccn3)c(=O)c2c1S(=O)(=O)N1CCOCC1	2%	18%	6	5%	16%
COc1ccc2c(c1)c(C(=O)N/N=C/c1ccccc1Cl)c(C)n2C	21µM*	-2%	-19	8.2µM*	4%
CC(C)(C)Nc1nc(Oc2ccc(=O)n(-c3ccccc3)n2)nc(N2CCOCC2)n1	?	-2%	-11	21µM*	-6%
CCOC(=O)C(=O)N1CCC(C(=O)OC)CC1	-5%	18%	-1	-6%	4%
O=C1CCCC/C=C\C[C@H](CC(=O)N(CCO)Cc2ccccc2)C(=O)N2CCC[C@@H]2CO1	16µM*	1%	9	?	-5%
CNc1ccc(N=Nc2cccc3ncccc23)cc1	?	-8%	-54*	?	-6%
Cn1c(SCC(=O)Nc2cc(C(C)(C)C)nn2-c2ccccc2)nc2ccccc21	?	-11%	6	12µM*	-18%
CCc1nc2c(OCc3ccccc3)cccn2c1N(C)C(=O)COc1ccccc1	23µM*	0%	14	?	-14%
O=C(CNC(=S)N(Cc1ccccc1)Cc1cccnc1)N1CCOCC1	-7%	11%	16	-4%	13%
CC(C)(C)C1CCC2(CC1)C(C#N)=C(SCC(=O)NC1CCCCC1)NC(=O)C2C#N (stereo unspecified)	21µM*	?	-25	16µM*	7%[9.24 µM]
CCOC(=O)c1c(CS(=O)(=O)c2ccccc2)n(C)c2cc(Br)c(O)c(CN(C)C)c12	15µM*	-11%	-15	13µM*	-5%
Fc1ccc(/C=C/c2nnc(-c3cccs3)o2)cc1	7%	18%	?	-23%	14%
O=C(Nc1ccccc1)/C(=C/c1ccc([N+](=O)[O-])cc1)NC(=O)c1ccco1	-5%	-24%	4	-3%	?
COCCN1CCN(C(=O)c2cc(COc3cc(C)ccc3C)on2)CC1	?	1%	-6	?	4%
COc1ccc(NC(=O)c2cccc(N3C(=O)C4CC=C(C)CC4C3=O)c2)c(OC)c1 (stereo unspecified)	?	3%	21	12µM*	3%
CCN(C(=O)c1cn(C)c(=O)c2cc(OC)c(OC)cc12)c1cc(C)ccc1C	13%	-3%	8	?	0%
Cc1ccccc1NC(=O)CON=C(N)c1ccccc1	-1%	5%[9.24 µM]	?	7%	6%
